Screens: PubChem, National Center for Advancing Translational Sciences (NCATS)
FEN1 inhibitor – human FEN1 inhibition; AID 588795; Potency, µM (top dose mostly 114 µM), for inactives: top-dose activity change, negative = inhibition, most hits filed as inhibitors; Recombinant FEN1 flap cleavage, fluorescence, 15 min; P39748; 390,000 compounds, 0.35% hits; note: % is set by controls: 0 for no effect and ±100 for the full control effect; nearly all actives have a fitted effect of over 65% in size
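Potency values derive from four-parameter Hill fits of normalized qHTS data. The reaction used 10 nM FEN1 preincubated 15 min at room temperature with compound, then 50 nM DNA substrate, read at 0 and 15 min.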
Pol kappa inh – inhibitors of human DNA polymerase kappa; Q9UBT6; purified Pol kappa, fluorescent DNA synthesis assay, 10 min; Potency, µM (titrated, usually from 107 µM), inactives show top-dose activity, negative = inhibition, usual class: inhibitors; 400,000 compounds, 0.53% hits; note: % is set by controls: 0 for no effect and ±100 for the full control effect
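Inhibition of 10 nM Pol kappa is measured by a fluorescent read-out at 0 and 10 min following addition of 50 nM substrate (final), with a 15-min room-temperature compound preincubation.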
Pol beta inh – blocks human DNA polymerase beta activity | P06746 | Pol beta primer extension/strand displacement, fluorescence kinetic | Potency, µM (top dose mostly 114 µM), for inactives: top-dose activity change, negative = inhibition, usual class: inhibitors | 340,000 compounds, 1.3% hits; note: % is set by controls: 0 for no effect and ±100 for the full control effect
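Pol beta (10 nM) and compounds were preincubated 15 min at room temperature, then 50 nM substrate (final) started primer extension/strand displacement. Reads were taken at 0 and 10 min; concentration-response data were fitted to a four-parameter Hill equation.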
WRN inhibitor – WRN helicase (human) inhibition | Q14191 | WRN helicase unwinding, fluorescent forked duplex, kinetic | Potency, µM (highest dose often 114 µM), inactives show at the top dose activity change, negative = inhibition, actives largely listed as inhibitors | 360,000 compounds, 0.46% hits | AID 651768; note: % is set by controls: 0 for no effect and ±100 for the full control effect; nearly all actives have a fitted effect of over 55% in size
Target sequence (Q14191 whole entry, looked up): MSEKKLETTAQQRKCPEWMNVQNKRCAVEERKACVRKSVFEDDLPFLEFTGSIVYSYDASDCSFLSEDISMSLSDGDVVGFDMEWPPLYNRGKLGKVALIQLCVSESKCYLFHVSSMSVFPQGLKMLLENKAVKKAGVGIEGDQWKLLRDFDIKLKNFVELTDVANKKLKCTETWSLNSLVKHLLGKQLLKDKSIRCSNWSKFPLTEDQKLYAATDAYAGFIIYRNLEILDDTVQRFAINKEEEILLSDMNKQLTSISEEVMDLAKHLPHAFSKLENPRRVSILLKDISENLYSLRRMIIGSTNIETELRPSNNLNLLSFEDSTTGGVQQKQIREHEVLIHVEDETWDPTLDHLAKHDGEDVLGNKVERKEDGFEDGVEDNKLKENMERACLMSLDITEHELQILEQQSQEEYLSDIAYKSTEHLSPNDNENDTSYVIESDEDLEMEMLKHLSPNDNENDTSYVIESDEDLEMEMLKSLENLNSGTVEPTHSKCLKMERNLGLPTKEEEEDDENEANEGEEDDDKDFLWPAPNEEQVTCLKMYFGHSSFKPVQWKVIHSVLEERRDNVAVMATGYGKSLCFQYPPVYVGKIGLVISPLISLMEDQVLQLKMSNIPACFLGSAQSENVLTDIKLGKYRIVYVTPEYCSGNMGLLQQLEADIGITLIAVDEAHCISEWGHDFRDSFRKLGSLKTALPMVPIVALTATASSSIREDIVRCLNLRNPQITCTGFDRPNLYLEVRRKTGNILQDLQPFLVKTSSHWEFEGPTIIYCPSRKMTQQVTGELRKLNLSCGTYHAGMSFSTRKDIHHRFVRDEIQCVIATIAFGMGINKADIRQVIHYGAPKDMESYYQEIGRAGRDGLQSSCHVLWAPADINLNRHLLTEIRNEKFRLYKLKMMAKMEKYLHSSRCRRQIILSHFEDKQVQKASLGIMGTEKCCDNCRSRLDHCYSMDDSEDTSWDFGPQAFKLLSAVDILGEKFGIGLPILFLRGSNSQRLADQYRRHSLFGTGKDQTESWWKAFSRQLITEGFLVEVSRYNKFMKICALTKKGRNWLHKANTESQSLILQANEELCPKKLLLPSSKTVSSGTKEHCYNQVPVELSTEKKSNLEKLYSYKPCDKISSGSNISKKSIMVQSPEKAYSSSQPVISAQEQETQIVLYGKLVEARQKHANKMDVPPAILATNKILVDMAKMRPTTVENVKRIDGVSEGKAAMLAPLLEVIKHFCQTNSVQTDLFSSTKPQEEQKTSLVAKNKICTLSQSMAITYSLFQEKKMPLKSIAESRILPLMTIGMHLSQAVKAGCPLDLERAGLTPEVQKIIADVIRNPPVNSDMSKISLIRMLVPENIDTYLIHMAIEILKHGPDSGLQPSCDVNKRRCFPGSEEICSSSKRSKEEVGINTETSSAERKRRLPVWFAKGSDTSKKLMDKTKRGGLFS
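Kinetic red-fluorescence monitoring (525/598 nm) tracks WRN helicase activity after 100 nM fluorophore-quencher forked duplex and 2 mM ATP are added to 20 nM enzyme pretreated 15 min at room temperature with compound.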
Pol iota inh – blocks human DNA polymerase iota activity; Q9UNA4; Pol iota fluorescent replication assay, 10 min; Potency, µM (titrated, usually from 115 µM), inactives show at the top dose activity, negative = inhibition, hits mostly inhibitors; 390,000 compounds, 1% hits
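Fluorescent replication assay read twice, at 0 min and 10 min after adding 50 nM (final) substrate. Enzyme (10 nM) and compounds were first incubated 15 min at room temperature; enzyme-free buffer wells were negative controls.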
POLH inh – DNA polymerase eta (human) inhibition; Q9Y253; recombinant Pol eta, fluorescent DNA replication assay; Potency, µM (doses to about 114 µM), for the others: top-dose activity change, negative = inhibition, usual class: inhibitors; 390,000 compounds, 1.2% hits; note: % is set by controls: 0 for no effect and ±100 for the full control effect
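Pol eta at 10 nM preincubated with compounds 15 min at room temperature; reaction started with fluorescent substrate (50 nM final) and read kinetically at 0 and 10 min.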
Numbers without * were called inactive; ? = inconclusive; nt = not tested or not shown; [ ] = remark or other dose. The list is not random: actives were taken first. Their share in the collection is about 2.4%. Calls come from the whole dose curve; as a rule, active = well fitted curve in the direction sought with a large enough effect; inconclusive = small, poorly fitted or top-dose-only effect, or another doubt; inactive = no such curve, though single readings can be large; an effect the other way counts as inactive or inconclusive. Potency is the fitted concentration of half-maximal effect.

SMILES	FEN1 inhibitor	Pol kappa inh	Pol beta inh	WRN inhibitor	Pol iota inh	POLH inh
O=C1NC(=S)N(c2ccccc2F)C(=O)/C1=C\c1cccs1	-6%	-10%	5%	50µM*	?	-3%
CN1C(=O)C(=Cc2ccccc2Oc2ccc(Cl)c(F)c2)C(=O)N(C)C1=O	-2%	-17%	19%	50µM*	-4%	?
OC[C@H]1OC(O)C[C@@H](O)[C@@H]1O (some centres undefined)	-4%	0%	nt	-7%	?	-5%
CN(C)[C@@H]1C(=O)C(C(N)=O)=C(O)[C@@]2(O)C(=O)C3=C(O)c4c(O)ccc(Cl)c4[C@@](C)(O)C3C[C@@H]12 (some centres undefined)	45µM*	79µM*	?	-9%[57.1 µM]	?	-13%
O=C1NC(=O)N(c2cccc(F)c2)C(=O)/C1=C/c1ccc(N2CCOCC2)cc1	-4%	-20%	?	-8%	?	4%
O=C1NC(=O)C(=Cc2ccccc2Oc2ccc(F)cc2)C(=O)N1	0%	5%	7%	32µM*	111%	-11%
Cc1ccccc1-n1c(O)c(/C=C2/C(c3ccccc3)=Nc3ccccc32)c(=O)[nH]c1=O	-19%	-11%	39%	?	-13%	-11%
CN(CC(=O)O)C(=O)[C@H](Cc1ccccc1)NC(=O)[C@@H](CCCN=C(N)N)NC(=O)[C@@H](N)Cc1ccc(O)cc1	nt	14%[60.1 µM]	nt	nt	nt	nt
N#Cc1c(Oc2cccc(OS(=O)(=O)CCCC(F)(F)F)c2)cccc1C(F)(F)F	nt	3%[60.1 µM]	nt	nt	nt	nt
CC(=O)Nc1ccc(OC(=O)N2CCN(/[N+]([O-])=N/Oc3ccc([N+](=O)[O-])cc3[N+](=O)[O-])CC2)cc1	?	5%	nt	nt	?	nt
CCCCCn1c(NC(=O)c2ccco2)c(C(=O)OCC)c2nc3ccccc3nc21	-7%	-18%	-8%	?	1.4µM*	22µM*
C(=C\c1ccccc1)/CN1CCN(CCOC(c2ccccc2)c2ccccc2)CC1	nt	0%[19.4 µM]	nt	nt	nt	nt
[Cl][In]([Cl])[Cl]	?	3%[60.1 µM]	nt	nt	18µM*	nt
C#CCOCCOCCOCCNc1nc(N2CCN(C(=O)CCCCCCCCCCNC(=O)[C@H]([C@@H](C)CC)n3cc(CCCCN=C(N)N)nn3)CC2)nc(N2CCN(C(=O)CCCCCCCCCCNC(=O)[C@H](CO)n3cc(CCCCCN)nn3)CC2)n1	25µM*	12%	nt	22µM*	?	79µM*
Cc1cc(/C=C2/C(=O)NC(=O)N(c3ccccc3)C2=O)c(C)n1-c1ccc(F)cc1	1%	-18%	nt	-15%	?	?
CC(C)c1ccc(N2C(=O)NC(=O)/C(=C/c3cnc(-c4ccccc4)nc3)C2=O)cc1	-6%	-11%	8%	50µM*	2%	-2%
COC1=C(C)C(=O)c2c(c(COC(N)=O)c3n2C[C@@H]2[C@@H]3N2C)C1=O (some centres undefined)	-24%	?	nt	nt	56µM*	nt
COCCCn1c(N)c(C(=O)OCCOC)c2nc3ccccc3nc21	-1%	-6%	1%	-7%	36%	-4%
COC1C(O)C(C)O[C@H](OC2CC[C@@]3(C=O)C4CC[C@]5(C)C(C6=CC(=O)OC6)CC[C@@]5(O)C4CC[C@@H]3C2)C1O (some centres undefined)	nt	-3%[60.1 µM]	nt	nt	nt	nt
Cc1cccc(N2C(=O)NC(=O)/C(=C\C=C\c3ccco3)C2=O)c1	?	-94%	?	-34%	13µM*	?
Cc1c(C=C2C(=O)NC(=O)NC2=O)c(=O)n(-c2ccccc2)n1C	-3%	-21%	-13%	-10%	162%	-16%
O=C(CN1CCOCC1)Nc1ccc(Br)cc1C(=O)c1ccccc1	-9%	-15%	1%	-8%[57.1 µM]	4%	1%
CN(C)C1C(=O)C(C(N)=O)=C(O)[C@@]2(O)C(=O)C3=C(O)c4c(O)cccc4[C@@](C)(O)C3[C@H](O)C12 (some centres undefined)	nt	10µM*	nt	nt	nt	nt
Cc1ccc(/C=C2/C(=O)NC(=O)N(Cc3ccc(F)cc3)C2=O)o1	nt	nt	25%	nt	nt	nt
S=c1[nH]nc(-c2ccco2)n1Cc1ccccc1	-8%	-1%	32µM*	1%	21%	-8%
SMILES	FEN1 inhibitor	Pol kappa inh	Pol beta inh	WRN inhibitor	Pol iota inh	POLH inh
CCn1c(=O)oc2cc(NC(=O)CCl)ccc21	-1%	-8%	17%	0%	94%	-16%
COc1ccc(CN2C(=O)NC(=O)/C(=C/c3ccc([N+](=O)[O-])o3)C2=O)cc1	nt	nt	6.3µM*	nt	nt	nt
Cc1c(C(c2ccc(F)cc2)c2c(O)c3ccccc3oc2=O)c(=O)n(-c2ccccc2)n1C (centres undefined)	13%	-9%	0%	-1%	-19%	-16%
O=C1NC(=O)N(Cc2ccc(F)cc2)C(=O)/C1=C/c1cccs1	-16%	-13%	89µM*	40µM*	?	?
C[C@@H]([C@@H](O)c1ccccc1)N(C)C(=O)Cc1ccccc1	2%	-15%	nt	1%	30%	-17%
CSc1ncc(/C=C2/C(=O)NC(=O)N(c3ccc(C(C)C)cc3)C2=O)cn1	8%	-1%	-14%	50µM*	4%	-6%
CCOC(=O)CCCc1cc[c]([Sb](=[O])([OH])[OH])cc1	3.5µM*	0.71µM*	nt	nt	1µM*	nt
CN1C(=O)NC(=O)/C(=C\C=C\c2ccccc2[N+](=O)[O-])C1=O	?	-11%	-1%	-1%	14µM*	?
CCc1ccc(-n2nc(C)c3c(C(=O)NCCc4ccc(OC)c(OC)c4)cc(C)nc32)cc1	-4%	-1%	3%	nt	13%	?
CCN(CC)C(=O)c1ccc2c(c1)C1C(Cl)C(Sc3ccccc3[N+](=O)[O-])CC1C(C(=O)O)N2 (centres undefined)	?	?	50µM*	-27%	?	18µM*
